Test results published in PubChem BioAssay AID709 (SRMLSC, 2007).
The campaign covered roughly 65,000 compounds. About 3,600 (5.5%) were called active.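 How the source made its calls: active means at 10 µM, mean starting fluorescence two-fold or more over control wells; inactive means the rest.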 The full list was thinned out, with actives kept by preference.

experiment: intrinsic fluorescence of library compounds, ex339/em460 – biochemical, MLSMR library, data from DPM-DC assay, artefact control, profiling panel (AID 709); details: compound autofluorescence, ex339/em460 nm, NADH buffer; at 10 µM; active compounds read high; 1 = no-compound wells, NADH background;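 further: signal is the first read of a kinetic run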

Fluorescence fold increase, inactive:
O=C(CC(NCCN1CCOCC1)C(=O)O)Nc1cccc(Cl)c1 (configuration not stated) 1.1
CCOc1nc(OCC)nc(-n2cc(-c3ccccc3)nn2)n1 1.06
Cn1c(=O)c2c(nc(OCc3cccnc3)n2Cc2ccccc2)n(C)c1=O 1.09
Cn1c(=NC(=O)c2ccco2)sc2cccc(F)c21 1.85
COc1ccc(CNC(=O)c2cc3c(=O)n4ccccc4nc3n(CC3CCCO3)c2=N)cc1 (configuration not stated) 1.91
C=CCSc1nc2c(c(=O)[nH]1)C(C(C)C)C(C#N)=C(N)O2 (configuration not stated) 1.06
C=CCn1c(C)cc(C(=O)CN2C(=O)c3ccccc3C2=O)c1C 1.04
C/C(O)=C\c1nc(=O)c2c(C)cc(C)nc2n1-c1ccccc1 1.08
COc1ccc(-c2c3c(=O)n(C)c(=O)n(C)c3cn2-c2cccc(OC)c2)cc1 1.94
O=C(CC1OC(=O)c2ccccc21)NC1CCCCC1 (configuration not stated) 1.08
CCN(CC)S(=O)(=O)c1ccc2[nH]cc(C(=O)NCCc3ccccc3)c(=O)c2c1 1.58
CCOC(=O)C1CCN(C(=O)Cn2cc(C#N)c3ccccc32)CC1 1.19
Cc1ccc(-n2ncc3c(N4CCN(c5ccc(F)cc5)CC4)ncnc32)c(C)c1 1
CCOC(=O)CSc1nccc(N(C)C)c1C#N 1.09
CCOc1ccc(-c2nnc3ccc(SC)nn23)cc1 1.17
CCCOC(=O)c1cc2ccccc2oc1=O 1.51
Cc1nc(NC(=O)C23CCC(C)(C(=O)O2)C3(C)C)sc1C (configuration not stated) 1.02
O=C(CSc1nc(-c2ccco2)cc(C(F)(F)F)n1)NCc1cccs1 1.14
Cc1cc(=O)[nH]c(SCC(N)=O)c1C#N 1.12
O=C(COc1ccccc1)NCc1ccc2c(c1)OCO2 1.08
Nc1ncc(-c2cc3ccccc3oc2=O)s1 1.43
CN(c1ccc(C(=O)N2CCc3ccccc3C2)cc1)S(C)(=O)=O 1.11
Cc1nc(SC(C)C)[nH]c(=O)c1Cc1ccccc1 1.11
CN1CCN(Cc2c(O)ccc3c2oc(=O)c2ccccc23)CC1 1.15
CCNC(=O)CN(c1ccc(C)cc1)S(=O)(=O)c1ccc(SC)cc1 1.06
O=c1c(-c2ccc3c(c2)OCCO3)c(C(F)(F)F)oc2cc(O)cc(O)c12 1.07
CN1CCN(Cc2nc3c(c(=O)n(C)c(=O)n3C)n2Cc2cccc3ccccc23)CC1 1.12
O=c1[nH]c(-c2cccs2)nc2ccccc12 1.17
COCCn1c(=O)[nH]c2cc(C(=O)NCc3cccnc3)ccc2c1=O 1.48
O=C(Nc1ccc(NC(=O)c2cccs2)cn1)c1ccco1 1.08
O=c1[nH]nc(Cc2ccccn2)c2ccccc12 1.07
CCn1c(SCC(=O)NCc2ccco2)nnc1-c1ccc(N)cc1 1.1
Cc1cc(C)c(C#N)c(SCc2ccc3c(c2)OCO3)n1 1.09
COc1nc(Oc2ccc(=O)n(C)n2)nc(N(C)C)n1 1.04
CCCCc1nc2ccccc2c(NC(=O)CN2CCN(C)CC2)c1CCC 1.08
CCOC(=O)c1cc2cc(-c3c(C(=O)OCC)oc4cc(O)cc(O)c4c3=O)ccc2o1 1.11
O=C(Nc1cnn(Cc2ccc(Cl)cc2)c1)C1CCCC1 1.03
CCC1CCCCN1C(=O)Nc1cccc(NC(=O)N2CCCCC2CC)c1 (configuration not stated) 1.13
Cc1ccc(C(=O)N2CCN(C3CCCCC3)CC2)s1 1.14
O=C(N1CCOCC1)N(Cc1ccccc1)c1ccccn1 1.08
CCOC(=O)c1cnc(-n2nc(C)cc2C)nc1-n1nc(C)cc1C 1.13
C=CCNC(=O)c1ccc(C)c(Br)c1 1.08
CCOc1cccc(NC(=O)C2CCCN(S(=O)(=O)c3ccc(OC)cc3)C2)c1 (configuration not stated) 1.02
CC(=O)O[C@]1(C(C)=O)CC[C@H]2[C@@H]3C=C(C)C4=CC(=O)CC[C@]4(C)[C@H]3CC[C@@]21C 1
CC(CNC(=O)c1ccc(Br)o1)NC(=O)c1ccc(Br)o1 (configuration not stated) 1.02
C=CCNC(=O)CSc1nc2sc(C)c(C)c2c(=O)[nH]1 1
Cn1c(=O)c2c(nc(CN3CCOCC3)n2Cc2ccccc2)n(C)c1=O 1.04
Cc1ccc(C2c3c(oc4ccc(C)cc4c3=O)C(=O)N2CCCN2CCOCC2)cc1 (configuration not stated) 1.09
CCOc1ccc2nc(NC(=O)CSc3nc4c(c(=O)n(C)c(=O)n4C)n3CC)sc2c1 1.12
Cc1occc1C(=O)Nc1cccc(Cn2cccn2)c1 1.14
O=C(CN1C(=O)CCC1=O)Nc1ccc(S(=O)(=O)N2CCOCC2)cc1 1.15
O=C(CCc1ccccc1)Nc1cccc(-c2nnc(-c3ccco3)o2)c1 1.31
CCCC(=O)Nc1cccc(-c2cn3ccsc3n2)c1 1.09
c1ccc(-n2ncc3c(N4CCCC4)ncnc32)cc1 1.04
Cn1c(=O)c2cn(-c3cccc4ccccc34)cc2n(C)c1=O 1.28
COc1ccc(C2CC(=O)C=C(NCC3CCCO3)C2)cc1 (configuration not stated) 1.07
Cc1cc(C)c2cc(CN(Cc3cccs3)Cc3nnnn3CC3CCCO3)c(=O)[nH]c2c1 (configuration not stated) 1.16
COC(=O)c1c(NC(=O)CSc2nncs2)sc2c1CCCCC2 1.1
CCCCOC(=O)c1ccc(N2C(=O)CC(N3CCN(C/C=C/c4ccccc4)CC3)C2=O)cc1 (configuration not stated) 1.12
Cc1cc(NC(=O)c2cccc(N3C(=O)CCC3=O)c2)no1 1.09
COc1ccc(NC(=O)c2ccc(OC)cc2)cc1 1.13
O=P(O)(CP(=O)(c1ccccc1)c1ccccc1)c1ccccc1 1.13
CCc1nnc(NC(=O)c2cccs2)s1 1
COc1cc(C2C(C(=O)c3ccc(C)o3)=C(O)C(=O)N2Cc2cccnc2)ccc1O (configuration not stated) 1.02
CN(C)Cc1c(O)ccc2occ(C(O)c3ccccc3)c12 (configuration not stated) 1.03
CC(Cc1cccs1)NC(=O)NC1CCCCC1 (configuration not stated) 1.06
CC(C)C1N=C2c3ccccc3N=C(SCC(=O)c3ccc(O)c(O)c3)N2C1=O (configuration not stated) 1.21
COc1ccc(C(=O)Nc2nncs2)c(OC)c1 1.05
COc1ccc(CCNC(=O)C2CCN(c3nn4c(=O)cc(C)nc4s3)CC2)cc1OC 1.05
CC(c1nnc(SCC(=O)Nc2sccc2C#N)n1-c1ccc(Cl)cc1)N(C)C (configuration not stated) 1.06
CC1(C)Cc2c(C#N)c(SCc3nc4ccccc4[nH]3)nc(N3CCOCC3)c2CO1 1.39
COc1ccc(-c2ccnc(SCC(=O)N3CCOCC3)n2)cc1 1.54
Cc1nc(NCCN)c(C#N)c2c1COC(C)(C)C2 1.92
Cc1nnc(SCC(=O)NCc2ccccc2)s1 1.06
CCCCOc1ccccc1/C=c1/sc2nc(-c3oc4ccccc4c3C)nn2c1=O 1.1
CCN(CC)C(=O)CSc1nnc(-c2cccc(OC)c2)o1 1.05
CCOC(=O)N1CCN(C(=O)CN(C2CCCCC2)S(C)(=O)=O)CC1 1.07
O=C(Nc1ccc(-c2nnc(-c3ccccc3)o2)cc1)C1CCCO1 (configuration not stated) 1.79
CC(=O)Nn1cc2c(=O)n(C)c(=O)n(C)c2c1 1.03
Cc1ccc2c(CSc3nncs3)cc(=O)oc2c1 1.02

Fluorescence fold increase, active:
COC(=O)C1=CN(C)C=C(C(=O)OC)C1c1ccc(Cl)cc1Cl 2.14
CC(=O)Nc1ccc(-c2cn3cccnc3n2)cc1 5.32
Cc1cc2nc(-c3ccc(NC(=O)c4cccnc4)cc3)oc2cc1C 2.26
CCCCc1cc(=O)oc2cc(C)cc(OCc3nn[nH]n3)c12 3.84
CN(CCc1ccccn1)S(=O)(=O)c1ccc2c3c(cccc13)C(=O)N2 3.89
O=C(CSC1=Nc2ccccc2C2=NC(c3ccccc3)C(=O)N12)NCC1CCCO1 (configuration not stated) 2.12
CCc1c(C)sc(NC(=O)c2ccc(Br)o2)c1C(=O)OC 2.8
CCOc1cc(-c2nc3cc(C)ccn3c2NCC2CCCO2)ccc1O (configuration not stated) 3.63
CC(C)C(=O)N1CCN(c2nc(-c3ccccc3)c3c(c2C#N)CC(C)(C)OC3)CC1 2.34
CCC(=O)N(Cc1cc2cc(OC)ccc2[nH]c1=O)c1ccccc1C 3.71
O=c1[nH]c(-c2ccccc2)c(-c2ccccc2)[nH]1 3.71
CN(C(=O)COc1ccccc1)c1nnc(-c2ccncc2)s1 5
CCOC(=O)c1cc(-c2ccc(Cl)s2)nc2c1c(C)nn2C 3.19
Nc1ccc(-c2nnc(-c3ccc(-c4ccccc4)cc3)o2)cc1 3.89
O=C(COc1ccc2c3c(c(=O)oc2c1)CCC3)NC1CCCCC1 2.13
Cc1nc(Nc2ccc3c(c2)OCCO3)c2nnn(Cc3ccccc3Cl)c2n1 2.39
Cc1cc(C(F)(F)F)nn1-c1nc(-c2ccco2)cc(C(F)(F)F)n1 2.81
Cc1ccc2c(c1)sc1ncc(NC(=O)c3ccccc3)c(=O)n12 2.43
Cc1ccc2cc3cc(C(=O)N4CCCCCC4)oc3nc2c1 3.22
c1ccc(-c2cn3cccnc3n2)cc1 2.51
CCOc1ccc2[nH]c(=O)c(CN(CCCO)C(C)=O)cc2c1 3.27
CCN(CC)c1ccc2cc(C(=O)O)c(=O)oc2c1 2.71
